Measurements as given in PubChem BioAssay (NCATS).
Inconclusive results are not listed. Active and inactive are the calls of the source. Calls follow the shape of the dose curve; as a rule, active = well fitted inhibition curve with a large enough effect; inconclusive = small, poorly fitted or top-dose-only effect; inactive = flat fitted curve, though single readings scatter.

What follows are compounds tested on NIH3T3 (assay: Cytotoxic Profiling of Annotated Libraries Using Quantitative High-Throughput Screening (AID 1296008; also: nearly all actives have a fitted effect of over 60% in size)). Conditions: Five cell lines viability, CellTiter-Glo ATP luminescence, 48-72 h; max response: stronger effect = lower value.
Summary of the method: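 Cytotoxicity was measured as CellTiter-Glo ATP luminescence, read after 10 min at room temperature. Compound treatment of the cells lasted 48 or 72 hr at 37 degrees Celsius in a qHTS format.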
% is scaled to controls: 0 for no effect and ±100 for the full control effect; potency is read from the fitted curve at half-maximal effect.

| Compound | max response | outcome | Potency |
| --- | --- | --- | --- |
| CC1=C(C(=O)OC2CCCCC2)C(c2ccc([N+](=O)[O-])cc2)C2=C(CC(C)(C)CC2=O)N1 (stereo not drawn) | -3.56% (inactive) |  |  |
| Cc1cn2c(n1)Cc1ccc(Cl)cc1C(c1ccc(N)cc1)=N2 | -15.7% (inactive) |  |  |
| CC1(C)CC[C@]23CO[C@@]4(CCC5[C@@]6(C)CC[C@H](O[C@@H]7OC[C@H](O[C@@H]8O[C@H](CO)[C@@H](O)[C@H](O)[C@H]8O[C@@H]8OC[C@@H](O)[C@H](O)[C@H]8O)[C@H](O)[C@H]7O)[C@@](C)(CO)C6CC[C@@]5(C)[C@]4(C)CC2=O)[C@@H]3C1 (stereo partly drawn) | -14.1% (inactive) |  |  |
| CCCc1cc(C)n(C)c(=O)c1CN(C)C(=O)c1cc(-c2ccc(N3CCN(C(C)C)CC3)nc2)cc2c1cnn2C(C)C |  | inactive |  |
| O=C(NC[C@H](O)CN1CCc2ccccc2C1)c1ccnc(NC2CCC2)c1 | -20.6% (inactive) |  |  |
| C[C@@H]1C[C@H]2O[C@@]3(O[C@@H]2C(C)(C)O)C(O)[C@@]2(C)C4CCC5C(C)(C)[C@@H](O[C@H]6OC[C@H](O)[C@@H](O)[C@@H]6O)CC[C@@]56C[C@@]46CC[C@]2(C)C13 (stereo partly drawn) | -0.0399% (inactive) |  |  |
| COc1cc(CCc2cc(NC(=O)c3ccc(N4CC(C)NC(C)C4)cc3)n[nH]2)cc(OC)c1 (stereo not drawn) |  |  | 14.6 µM (active) |
| C=CC(C)(O)CC[C@@H]1[C@@]2(C)CCCC(C)(C)C2CC[C@@]1(C)O (stereo partly drawn) | -17% (inactive) |  |  |
| O=C(COc1ccc(C(=O)c2ccccc2)cc1)NC1CCN(Cc2ccccc2)CC1 | -2.94% (inactive) |  |  |
| CC(=O)NCc1cccc(OC[C@@H](O)CNCCc2ccc(NS(=O)(=O)c3ccccc3)cc2)c1 |  | inactive |  |
| C[C@H]1CC[C@@]2(OC1)O[C@H]1CC3C4CC[C@H]5C[C@@H](O)CC[C@]5(C)C4=CC(=O)[C@]3(C)[C@H]1[C@@H]2C (stereo partly drawn) |  | inactive |  |
| COCCN(C(=O)c1cc(OC)c(OC)c(OC)c1)c1nc(-c2ccccc2)cs1 | 3.38% (inactive) |  |  |
| CC(C)c1ccc(NC(=O)Cn2cnc3c2c(=O)n(C)c(=O)n3C)cc1 | -6.55% (inactive) |  |  |
